Assay results as given in the supplement of paper PMC3334620.
Over roughly 33,000 sequences, “E-score (-0.5 to 0.5)” has its median near -0.035; the highest 2% begin near 0.34. This excerpt belongs to a sample that is enriched for the highest values.

Each sequence was assayed against T1, Mot3 (UniProt P54785) (assay: PBM E-score (8-mer binding enrichment) (E-score (-0.5 to 0.5)); higher = stronger / more preferred TF binding). Conditions: protein concentration: 200 nM; construct: GST-full length.
T1 sequence: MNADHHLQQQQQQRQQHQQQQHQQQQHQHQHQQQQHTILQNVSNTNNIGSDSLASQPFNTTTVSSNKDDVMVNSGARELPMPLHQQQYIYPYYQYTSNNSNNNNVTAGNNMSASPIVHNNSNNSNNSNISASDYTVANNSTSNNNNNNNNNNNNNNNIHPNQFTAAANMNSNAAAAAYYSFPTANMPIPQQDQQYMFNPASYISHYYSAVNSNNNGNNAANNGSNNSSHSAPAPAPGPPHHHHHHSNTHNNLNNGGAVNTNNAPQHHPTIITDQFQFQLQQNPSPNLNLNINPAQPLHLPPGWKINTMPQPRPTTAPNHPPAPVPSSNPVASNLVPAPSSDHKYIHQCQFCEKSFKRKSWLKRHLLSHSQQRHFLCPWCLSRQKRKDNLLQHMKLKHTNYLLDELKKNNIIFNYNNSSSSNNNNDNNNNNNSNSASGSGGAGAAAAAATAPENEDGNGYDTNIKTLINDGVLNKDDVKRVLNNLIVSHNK
Experimental: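 Universal 'all 10-mer' protein binding microarrays (Agilent AMADID 015681) probed with GST-tagged S. cerevisiae TFs (full-length or DBD) made by in vitro transcription/translation (PURExpress), about 100-200 nM. Bound TF was detected with fluorescent anti-GST. Each ungapped 8-mer (which stands for itself and its reverse complement) is scored by the PBM enrichment score (E-score), a modified Wilcoxon-Mann-Whitney statistic from -0.5 to +0.5, computed with the Universal PBM Analysis Suite. Scale: above 0.35 generally sequence-specific binding.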

Point of comparison: ATACATGC, “PBM E-score” value 0.361. Against it:
- CCAAAGTC — lower, -0.189
- CAAGGGGC — lower, -0.148
- ACGTGCTC — lower, 0.0193
- ACCTGGGA — lower, -0.0112
- AACAGGAG — lower, 0.0835
- CACAGGAC — lower, -0.175
- TACAGTAA — lower, 0.194
- AACAGGAC — lower, 0.19
- CACAGGAG — lower, 0.0555
- GACAGAAA — lower, 0.0469
- GACAGGAA — higher, 0.374
- CACAGGAA — higher, 0.385
- AACAGGAA — higher, 0.416
- TACAGGAA — higher, 0.43
- TAGAGGAA — lower, -0.0809
- GACAGGAC — lower, -0.231
- ACTGAGGC — lower, -0.119
- ATTCACTA — lower, 0.124
- ACCATTAC — lower, 0.168
- CGGTCCCA — lower, -0.296
- AACCAGCT — lower, 0.0762
- ACTAGCAG — lower, 0.109
- ACTCCAAG — lower, -0.0115
- AGTCCGAT — lower, -0.158
- AGAAACGA — lower, 0.0178
- CGTCGTAA — lower, 0.0759
- AGGTTGGA — lower, -0.173
- CGGAGGCC — lower, -0.224
- AGGAGGCG — lower, -0.163
- CGGAGGCA — higher, 0.375
- GGGAGGGA — lower, -0.149
- GGGAGGCA — higher, 0.364
- CGGAGGTA — lower, -0.0405
- AGGAGGCC — lower, -0.263
- AGGAGGCA — higher, 0.382
- GGGAGGAA — lower, -0.11
- CAGACCAC — lower, -0.109
- GTGGCCTA — lower, 0.0303
- ATCTAAAG — lower, 0.136
- ACCAAGCA — lower, -0.0877
- CGGGGACC — lower, -0.0971
- AGAAACTA — lower, -0.0831
- GTGGATGA — lower, -0.0229
- AAGGCAAT — higher, 0.479
- AAGGCAAA — higher, 0.479
- AAGGCGAA — lower, -0.0356
- AAGGCAAG — higher, 0.485
- AAGGCAAC — higher, 0.487
- ACGGCAAT — lower, 0.0994
- AAGGCAGC — lower, 0.276
- AGGGCAAA — lower, -0.0247
- AAGGCAGT — lower, -0.0323
- ATGGCAAC — lower, -0.0341
- ACGGCAAG — lower, -0.116
- AAGGCAGG — lower, 0.231
- GGATGCGA — lower, -0.246
- ACACAGCG — lower, 0.318
- GCCCGATA — lower, -0.181
- AAGTTCAT — lower, -0.132
- GGGGCAAC — lower, -0.0256
- GAGGCAAC — higher, 0.435
- GCGGCAAC — lower, -0.0624
- CTACGCTC — lower, -0.0123
- TACAAGCA — lower, 0.284
- GCTACTCA — lower, -0.175
- CTCTAGCA — lower, -0.0349
- ATTTCCCA — lower, -0.0389
- ATTTCCAG — lower, 0.0581
- ATTTCCTG — higher, 0.41
- ATTTCCAA — lower, 0.0549
- ATTTCCTA — higher, 0.371
- ATTTCCTC — lower, -0.0476
- AAGATTGT — lower, 0.126
- CCGGTGCG — lower, -0.0852
- AATAGCCA — lower, -0.0713
- CCAGGAGA — lower, -0.238
- CAAGGTAA — lower, 0.258
- GAAGGTAC — higher, 0.438
- AAAGGTAG — lower, -0.135
- GAAGGTGC — lower, 0.136
- CAAGGTAG — lower, 0.0907
- CAAGGTGC — lower, 0.0747
- AAAGGTAC — higher, 0.42
- AAAGGTAA — lower, 0.324
- GGAGGTAC — lower, 0.0528
- AAAGGTAT — lower, 0.102
- GAAGGTAA — higher, 0.397
- CAAGGTAC — higher, 0.376
- CGCGACGC — lower, -0.148
- ATACCCGG — lower, 0.0542
- TCGCCCCA — lower, -0.213
- CACTGTCC — lower, -0.196
- GGACCGCC — lower, -0.212
- ACCCTTTG — lower, -0.147
- GCATTCAC — lower, 0.0735
- ACGTCTCT — lower, 0.0141
- AAGCAATG — lower, -0.0928
- ATCAGGAT — lower, -0.12
- AAAGGGGG — lower, -0.0401
- ATACATAC — lower, 0.28
- ATACATGG — higher, 0.374
- ATACATCA — lower, 0.16
- ACACATGG — lower, 0.144
- ATACATGA — higher, 0.363
- CTACATGA — the same, 0.361
- CTACATCA — lower, 0.112
- AGACATGG — lower, 0.139
- AGACATGA — lower, 0.198
- GTACATGA — lower, 0.328
- ATACATAT — lower, 0.359
- ATACATAA — lower, 0.308
- CCTCTGAC — lower, -0.145
- CACCCTTC — lower, -0.121
- ATGCCCCC — lower, -0.266
- AGAGTTCC — lower, -0.135
- CTGGCACC — lower, -0.232
- CACCTTAA — lower, 0.0232
- CCTTCAGA — lower, -0.0591
- CGACATGC — lower, 0.279
- CTACATTC — lower, 0.0249
- AGACATGC — lower, 0.0904
- CTACATGC — lower, 0.355
- ATACATCC — lower, 0.201
- CCCAAGGA — lower, -0.0628
- GTCTGCAA — lower, -0.0815
- AGCATGGC — lower, 0.0473
- CGCTGTTA — lower, -0.0162
- TAGCTAGA — lower, -0.0751
- CGCACTGC — lower, -0.0709
- GAGCCTGC — higher, 0.389
- AGGCCTGA — lower, -0.288
- ATGCCTAG — lower, 0.199
- CTGCCTGA — lower, 0.223
- CTGCCTAC — lower, 0.264
- GAGCCTGA — lower, 0.26
- ATGCCTGA — higher, 0.376
- AGGCCTTC — lower, -0.154
- CAGCCTGC — lower, -0.106
- CTGCCTTC — lower, 0.2
- ATGCCTAC — higher, 0.424
- ATGCCTTC — lower, 0.36
- AAGTAACC — lower, 0.00035
- ATCCAGCG — lower, -0.127
- GAACCCTC — lower, -0.176
- AGGAAGCG — lower, -0.0464
- GTATGCTA — lower, -0.0526
- ATCGAAAG — lower, -0.0284
- GTTTCATA — lower, -0.0759
- CTCTAACA — lower, 0.0488
- GTAGCCTA — lower, 0.177
- GTAGAAGA — lower, -0.00994
- ACAAGGCC — lower, 0.0968
- ACACTTAC — lower, 0.188
- CGCACATA — lower, -0.146
- CTGCCTCC — lower, -0.215
- ATGCCTCA — lower, 0.111
- CTGCCTCA — lower, -0.15
- AAGCCTTA — lower, -0.147
- ATGCCTTG — lower, 0.267
- CTGCCTTA — lower, 0.059
- GCGCCTTA — lower, 0.31
- GTGCCTTA — higher, 0.49
- GTGCCTCA — higher, 0.454
- ATGCCTGC — higher, 0.407
- ATGCCTGG — lower, 0.127
- ATGCCTTA — lower, 0.342
- CTGCCTGC — lower, 0.336
- GCAGCCTA — lower, -0.0663
- CCAAGAGA — lower, -0.0138
- CGGCCTGC — lower, -0.212
- AGTGGCCA — lower, -0.158
